40 molecules from PubChem BioAssay (NCATS) can be followed below.

Inconclusive results are not listed. Active and inactive are the calls of the source. The call rests on the fitted dose curve; in most records, active means well fitted curve in the direction sought with a large enough effect; inconclusive means small, poorly fitted or top-dose-only effect, or another doubt; inactive means no such curve, though single readings can be large or run the other way.

Sequence of Ferritin light chain (Equus caballus) (P02791 2-175 limits assumed): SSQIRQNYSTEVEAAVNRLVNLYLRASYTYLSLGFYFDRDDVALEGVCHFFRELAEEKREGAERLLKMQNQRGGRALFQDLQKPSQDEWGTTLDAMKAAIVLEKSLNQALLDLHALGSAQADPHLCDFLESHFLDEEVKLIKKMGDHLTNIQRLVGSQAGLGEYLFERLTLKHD

The assay concerns the target Ferritin light chain (Equus caballus) (UniProt P02791). In words: qHTS Validation Assay for Identification of Novel General Anesthetics (AID 2323). The following applies: horse apoferritin, anesthetic-site fluorescent probe displacement; series mostly up to 76.9 µM. The source says:
Source: NIH Chemical Genomics Center [NCGC]
Assay Submitter: Roderic Eckenhoff, University of Pennsylvania
Screening Center PI: Christopher P. Austin, NIH
Probe Development: NIH Chemical Genomics Center [NCGC]
Anesthetic development has remained a largely empirical process. There are growing concerns about the cognitive effects of known general anesthetics and acceleration of the onset of neurodegenerative disease. The compounds' toxicity and multiple specific binding targets in the mammalian brain [4] has made them less attractive as drug leads. In this assay, a GABAergic mimetic model system, apoferritin and a profluorescent 1-aminoanthracene ligand (1-AMA), was used to construct a competitive binding assay for identification of novel general anesthetics. The assay was validated for 1-AMA using other known anesthetics, such as isoflurane (CID:3763) and propofol (CID: 4943), [6].
[1] S.L. Bianchi, T. Tran, C. Liu, S. Lin, Y. Li, J.M. Keller, R.G. Eckenhoff, and M.F. Eckenhoff, Brain and behavior changes in 12-month-old Tg2576 and nontransgenic mice exposed to anesthetics. Neurobiol Aging 29 (2008) 1002-10.
[2] Z. Xie, Y. Dong, U. Maeda, R.D. Moir, W. Xia, D.J. Culley, G. Crosby, and R.E. Tanzi, The inhalation anesthetic isoflurane induces a vicious cycle of apoptosis and amyloid beta-protein accumulation. J Neurosci 27 (2007) 1247-54.
[3] P. Honegger, and J.M. Matthieu, Selective toxicity of the general anesthetic propofol for GABAergic neurons in rat brain cell cultures. J Neurosci Res 45 (1996) 631-6.
[4] M.F. Eckenhoff, K. Chan, and R.G. Eckenhoff, Multiple specific binding targets for inhaled anesthetics in the mammalian brain. J Pharmacol Exp Ther 300 (2002) 172-9.
[5] C.A. Butts, J. Xi, G. Brannigan, A.A. Saad, S.P. Venkatachalan, R.A. Pearce, M.L. Klein, R.G. Eckenhoff, and I.J. Dmochowski, Identification of a fluorescent general anesthetic, 1-aminoanthracene. Proc Natl Acad Sci U S A 106 (2009) 6501-6.
[6] W.A. Lea, J. Xi, A. Jadhav, L. Lu, C.P. Austin, A. Simeonov, and R.G. Eckenhoff, A high-throughput approach for identification of novel general anesthetics. PLoS One 4 (2009) e7150.
Three uL of reagents (free 1-AMA (50% saturated solution of 1-aminoanthracene
in PBS) in columns 3, 4 as negative control and 1-AMA/apoferritin mixture (10 uM horse-spleen apoferritin in 50% saturated 1-aminoanthracene in PBS) in columns 1, 2, 5-48) was dispensed into 1536-well Greiner black assay plates. Compounds (23 nL) were transferred via Kalypsys pintool equipped with 1,536-pin array (10 nL slotted pins, V&P Scientific, San Diego, CA). Titration of the positive control, propofol, were delivered via pin transfer from separate control plates to the 2nd column of each assay plate. The starting concentration of the control, dissolved in DMSO, was at 160 mM, followed by two-fold dilution points in duplicate, for a total of 16 concentrations. The plates were incubated for 10 min at room temperature, and then read on an EnVision HTS multilabel reader (Perkin-Elmer, Waltham, MA) (end point read, 3 min/plate) using Fura2 BFP excitation filter (380 nm, bandwidth 10 nm) and fluorescein emission filter (535 nm, bandwidth 25 nm) set. A LANCE/DELFIA dichroic mirror with a cutoff wavelength at 400 nm was used to maximize signal accuracy and strength. Vehicle-only plates, with DMSO being pin-transferred to the entire column 5-48 compound area, were inserted uniformly at the beginning and the end of each library in order to monitor for and record any shifts in the background. Activity was computed as the normalized fluorescence response relative to free 1-AMA and 1-AMA/apoferritin complex values. Concentration-effect relationships were derived by using curve fitting algorithms developed in-house (http://ncgc.nih.gov/pub/openhts/). A four parameter Hill equation was fitted to the concentration-response data by minimizing the residual error between the modeled and observed responses.
Background: Quantitative high-throughput screening tests each substance at several concentrations.
In the case of `CCCNC[C@H](O)COc1ccccc1C(=O)CCc1ccccc1`, the call was inactive. Next, `CNc1ncnc2c1ncn2[C@@H]1O[C@H](CO)[C@H](O)[C@H]1O`: “inactive”; `N=C(N)SCCc1cccc(CCSC(=N)N)c1`: “inactive”.

For the molecule `CCCC(=O)NCCc1c2n(c3ccc(OC)cc13)Cc1ccccc1-2`, the molecule was classed as inactive.

As to `OC[C@H]1O[C@@H](n2cnc3c(NCCc4ccccc4)ncnc32)[C@H](O)[C@H]1O`, the outcome was inactive. Next, `COc1cc(=O)n(C)c2c(OCC(O)C(C)(C)O)cccc12` (stereo not given): “inactive”; `N[C@H](Cc1ccc(O)c(O)c1)C(=O)O`: “inactive”. With `C[C@]12CCC(=O)C=C1CC[C@@H]1C2[C@@H](O)C[C@@]2(C)[C@H]1CC[C@]2(O)C(=O)CO` (stereo not given in full), the outcome was inactive. `NCCNC(=O)c1ccc(Cl)cc1`: the result was inactive. The same measure for `C[C@H](Cc1ccccc1)Nc1ncnc2c1ncn2[C@@H]1O[C@H](CO)[C@H](O)[C@H]1O`: “inactive”; for `CNC(=O)[C@H]1O[C@@H](n2cnc3c(NCc4ccc(N)cc4)ncnc32)[C@H](O)[C@H]1O`: “inactive”; for `CCCCC#Cc1nc(N)c2ncn([C@@H]3O[C@H](C(=O)NCC)[C@@H](O)[C@H]3O)c2n1`: “inactive”. Consider `COc1cc2c(cc1OC)C(c1ccccc1)CN(C)CC2` (stereo not given), for which the molecule was classed as inactive.

As to `NCCCCNS(=O)(=O)c1cccc2c(Cl)cccc12`, the result was inactive. Next, `Cc1cn([C@H]2C[C@@H](N=[N+]=[N-])[C@@H](CO)O2)c(=O)[nH]c1=O`: “inactive”; `COC(=O)c1c(-c2cc(OC)c(OC)c(OC)c2)c2ccc(OCc3ccccn3)cc2c(=O)n1-c1ccc(N)cc1`: “inactive”. The same measure for `OC[C@H]1O[C@@H](n2cnc3c(NC4CCCC4)ncnc32)[C@H](O)[C@H]1O`: “inactive”; for `Nc1ncnc2c1ncn2[C@@H]1O[C@H](C(=O)NC2CC2)[C@H](O)[C@H]1O`: “inactive”; for `OC[C@H]1O[C@@H](n2cnc3c(N[C@H]4CC5CCC4C5)ncnc32)[C@H](O)[C@@H]1O` (stereo not given in full): “inactive”. Next, `COc1c2c(nc3ccccc13)OC(C(C)(O)CO)C2` (stereo not given): “inactive”; `Nc1nc2c(nc(Br)n2C2O[C@H]3COP(=O)(O)O[C@@H]3C2O)c(=O)[nH]1` (stereo not given in full): “inactive”.

As to `CN=C(N)NCCCC(N)C(=O)O` (stereo not given), the result was inactive. The same measure for `Nc1nc(Nc2ccccc2)nc2c1ncn2[C@@H]1O[C@H](CO)[C@H](O)[C@H]1O`: “inactive”; for `Cc1ccccc1N1CCN(S(=O)(=O)C[C@]23CCC(CC2NC(=O)[C@@H](N)CCS(C)(=O)=O)C3(C)C)CC1` (stereo not given in full): “inactive”.

Take `CC(C)C[C@H]1C(=O)N2CCCC2[C@]2(O)O[C@](NC(=O)[C@@H]3C=C4c5cccc6[nH]c(Br)c(c56)C[C@H]4N(C)C3)(C(C)C)C(=O)N12` (stereo not given in full): the result was inactive. Next, `CC(N)=NCCCC(N)C(=O)O` (stereo not given): “inactive”; `COc1ccc(CCNC[C@@H](O)c2ccc(O)cc2)cc1OC`: “inactive”; `OC[C@H]1O[C@@H](n2cnc3c(Nc4ccccc4)ncnc32)[C@H](O)[C@H]1O`: “inactive”.

`CC(=O)O[C@H]1C[C@@H]2CCC3C(CC[C@@]4(C)[C@H]3C[C@H]([N+]3(C)CCCCC3)[C@@H]4OC(C)=O)[C@@]2(C)C[C@@H]1[N+]1(C)CCCCC1` (stereo not given in full): the molecule was called inactive. Regarding `CCCCCCCCCCCCCCC/C=C/[C@@H](O)[C@H](NC(=O)CCCCCCCCCCCCC)OC` (tested in a mixture with another compound), the outcome was inactive. For the molecule `CN1CCc2cc(Cl)c(O)cc2C(c2ccccc2)C1` (stereo not given), the call was inactive. `CSc1nc(N)c2ncn([C@@H]3O[C@H](COP(=O)(O)OP(=O)(O)OP(=O)(O)O)[C@H](O)[C@H]3O)c2n1`: the molecule was classed as inactive. Next, `CN(C)C1C(=O)C(C(N)=O)=C(O)[C@@]2(O)C(=O)C3=C(O)c4c(O)ccc(Cl)c4[C@@H](O)C3C[C@@H]12` (stereo not given in full): “inactive”; `NCCC(=O)NCCc1cnc[nH]1`: “inactive”; `CN1C(=O)CCC1c1cccnc1` (stereo not given): “inactive”.

Take `C[C@H]1CC2[C@@H]3CCC4=CC(=O)C=C[C@]4(C)[C@@]3(Cl)[C@@H](O)C[C@]2(C)[C@@]1(O)C(=O)CO` (stereo not given in full): the call was inactive. In the case of `NC(=NCCC[C@H](N)C(=O)O)NO`, the outcome was inactive. As for `NCC1OC(O[C@@H]2[C@H](O)[C@@H](OC3C(O)C(N)CC(N)C3OC3OC(CO)C(O)C(O)C3N)O[C@@H]2CO)C(N)C(O)C1O` (stereo not given in full), the result was inactive.

Take `Nc1ncnc2c1nc(Sc1ccc(Cl)cc1)n2[C@H]1O[C@@H]2COP(=O)(O)O[C@H]2[C@@H]1O`: the call was inactive.

As for `NC(=S)NCCCC(N)C(=O)O` (stereo not given), the molecule was classed as inactive.
